This is an account of results in PubChem BioAssay (NCI).

This is part of a sample that, as a whole, favours compounds with a hit. Of some 79,000 tested, about 15% had one in any assay. Unmarked numbers belong to inactive results. Activity calls are given as the source filed them. Rule as the data show it: active = growth inhibition above about 70%; inactive = the rest.

The nature of experiment [1]: NCI Yeast Anticancer Drug Screen. Data for the rad50 strain (AID 155).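 Also: 0% = growth of vehicle-only cultures of the same strain.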 The following applies: S. cerevisiae rad50 strain growth inhibition, stronger effect = higher value. The method, boiled down: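 Inhibition values express reduced yeast growth in compound-treated cultures relative to vehicle-treated controls.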
A short description of experiment [2]: NCI Yeast Anticancer Drug Screen. Data for the mec2-1 strain (AID 157). The following applies: S. cerevisiae mec2-1 strain, stronger effect = higher value. The method, boiled down:
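Cells of the genetically defined mec2-1 yeast strain are incubated with test compound. Inhibition of growth is calculated against vehicle-treated controls.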

A short description of experiment [3]: NCI Yeast Anticancer Drug Screen. Data for the sgs1 mgt1 strain (AID 161).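 Also: 0% = growth of cultures given vehicle only.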 The following applies: S. cerevisiae sgs1 mgt1 strain, stronger effect = higher value. The method, boiled down: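 Test agents were incubated with a DNA-repair-mutant yeast strain. Growth was then read and compared against vehicle-treated controls.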
Experiment [4] is described as follows: NCI Yeast Anticancer Drug Screen. Data for the cln2 rad14 strain (AID 165).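 Also: 0% = growth equal to vehicle treated cultures.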 The following applies: S. cerevisiae cln2 rad14 strain, stronger effect = higher value. Summed up:
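The screen exposed genetically defined yeast (cln2 rad14) to test compounds and scored growth inhibition relative to vehicle-treated controls.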

Experiment [5] is described as follows: NCI Yeast Anticancer Drug Screen. Data for the bub3 strain (AID 167). The settings on record: S. cerevisiae bub3 mutant strain, stronger effect = higher value. The method, boiled down:
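Steps: expose the mutant yeast strain to compound; grow alongside vehicle-treated cultures; measure growth; express inhibition against the vehicle cultures.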

A short description of experiment [6]: NCI Yeast Anticancer Drug Screen. Data for the mlh1 rad18 strain (AID 175). The following applies: S. cerevisiae mlh1 rad18 strain growth inhibition, stronger effect = higher value. Summed up:
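Compound-treated yeast growth, normalised to vehicle controls. Strain bears defined DNA repair mutations.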

Where [7] appears, read: at 5.0 µM (retest, dose inferred, filed as 0.5).
Setting [8] is: at 50.0 µM (retest, dose inferred, filed as 5.0).

Regarding `COC(=O)Nc1nc2ccc(C(C)(O)c3cccs3)cc2[nH]1` (stereo not given), the growth inhibition in experiment [1] (setting [7]) was -2%; in experiment [1] (setting [8]), 92% (active); in experiment [1] (at 50.0 µM), 97% (active); in experiment [2] (setting [7]) it was -8%; in experiment [2] (setting [8]), 95% (active); in experiment [2] (at 50.0 µM) it was 98.2% (active). Further, the growth inhibition in experiment [3] (setting [7]) is 3%; in experiment [3] (setting [8]), 95% (active); in experiment [3] (at 50.0 µM), 98% (active); in experiment [4] (setting [7]) it was -15%; in experiment [4] (setting [8]) it was 87% (active); in experiment [4] (at 50.0 µM), 92.2% (active). The growth inhibition was -3% in experiment [5] (setting [7]); 94% (active) in experiment [5] (setting [8]); 97.1% (active) in experiment [5] (at 50.0 µM); -5% in experiment [6] (setting [7]); 95% (active) in experiment [6] (setting [8]); 97.8% (active) in experiment [6] (at 50.0 µM).
For `CC(CCC(=O)O)[C@H]1CCC2[C@H]3C(CC[C@@]21C)[C@@]1(C)CCC(O)C[C@H]1C[C@@H]3O` (stereo not given in full), the growth inhibition is -11% in experiment [1] (setting [7]); 46% in experiment [1] (setting [8]); 75.1% (active) in experiment [1] (at 50.0 µM); -13% in experiment [2] (setting [7]); 56% in experiment [2] (setting [8]); 73.2% (active) in experiment [2] (at 50.0 µM). Moreover, the growth inhibition in experiment [3] (setting [7]) is -10%; in experiment [3] (setting [8]), 60%; in experiment [3] (at 50.0 µM), 79.3% (active); in experiment [4] (setting [7]), 2%; in experiment [4] (setting [8]), 73% (active); in experiment [4] (at 50.0 µM) it was 73% (active). For the same molecule, the growth inhibition is -13% in experiment [5] (setting [7]); 86% (active) in experiment [5] (setting [8]); 56.1% in experiment [5] (at 50.0 µM); -26% in experiment [6] (setting [7]); 76% (active) in experiment [6] (setting [8]); 71.6% (active) in experiment [6] (at 50.0 µM).
For `CNC(=S)N(C)C(=S)Nn1c(=O)c(C)nn(C)c1=S`, the growth inhibition in experiment [1] (setting [7]) was -24%; in experiment [1] (setting [8]), 59%; in experiment [1] (at 50.0 µM), 70.8% (active); in experiment [2] (setting [7]) it was -23%; in experiment [2] (setting [8]), 96% (active); in experiment [2] (at 50.0 µM), 79.7% (active). Also, the growth inhibition in experiment [3] (setting [7]) is -19%; in experiment [3] (setting [8]), 50%; in experiment [3] (at 50.0 µM), 87% (active); in experiment [4] (setting [7]) it was -3%; in experiment [4] (setting [8]) it was 66%; in experiment [4] (at 50.0 µM), 57.9%. Besides, the growth inhibition in experiment [5] (setting [7]) was -18%; in experiment [5] (setting [8]), 77% (active); in experiment [5] (at 50.0 µM) it was 78.4% (active); in experiment [6] (setting [7]), -27%; in experiment [6] (setting [8]), 97% (active); in experiment [6] (at 50.0 µM) it was 72.5% (active).
Turning to `CC(C)c1ccc2c(c1)CC[C@H]1[C@](C)(C(=O)O)CCC[C@]21C`, the growth inhibition is -1% in experiment [1] (setting [7]); 96% (active) in experiment [1] (setting [8]); 91.6% (active) in experiment [1] (at 50.0 µM); 2% in experiment [2] (setting [7]); 96% (active) in experiment [2] (setting [8]); 93% (active) in experiment [2] (at 50.0 µM). For the same molecule, the growth inhibition in experiment [3] (setting [7]) was 10%; in experiment [3] (setting [8]), 96% (active); in experiment [3] (at 50.0 µM), 91.8% (active); in experiment [4] (setting [7]), -11%; in experiment [4] (setting [8]), 96% (active); in experiment [4] (at 50.0 µM), 91.3% (active). In addition, the growth inhibition in experiment [5] (setting [7]) was -2%; in experiment [5] (setting [8]) it was 95% (active); in experiment [5] (at 50.0 µM), 90.8% (active); in experiment [6] (setting [7]) it was 9%; in experiment [6] (setting [8]), 95% (active); in experiment [6] (at 50.0 µM) it was 91.1% (active).
In the case of `COc1ccc(C2C3CCCC(C(c4ccc(OC)cc4)N2C)C32NC(=O)NC2=O)cc1` (stereo not given), the growth inhibition in experiment [1] (setting [7]) is 63%; in experiment [1] (setting [8]), 98% (active); in experiment [1] (at 50.0 µM) it was 97.2% (active); in experiment [2] (setting [7]) it was 25%; in experiment [2] (setting [8]), 98% (active); in experiment [2] (at 50.0 µM) it was 98% (active). The growth inhibition in experiment [3] (setting [7]) is 23%; in experiment [3] (setting [8]), 98% (active); in experiment [3] (at 50.0 µM), 97.8% (active); in experiment [4] (setting [7]) it was 2%; in experiment [4] (setting [8]) it was 97% (active); in experiment [4] (at 50.0 µM), 97.2% (active). Besides, the growth inhibition in experiment [5] (setting [7]) is 3%; in experiment [5] (setting [8]) it was 97% (active); in experiment [5] (at 50.0 µM), 97.8% (active); in experiment [6] (setting [7]) it was 29%; in experiment [6] (setting [8]) it was 95% (active); in experiment [6] (at 50.0 µM), 97.6% (active).
For the molecule `CCCCCN(CCCCC)C(C)C(=O)c1ccc2cc(Br)c3ccccc3c2c1` (stereo not given), the growth inhibition in experiment [1] (setting [7]) is 17%; in experiment [1] (setting [8]), 61%; in experiment [1] (at 50.0 µM), 93.9% (active); in experiment [2] (setting [7]), 9%; in experiment [2] (setting [8]), 46%; in experiment [2] (at 50.0 µM), 90.4% (active). In addition, the growth inhibition in experiment [3] (setting [7]) is 13%; in experiment [3] (setting [8]) it was 71% (active); in experiment [3] (at 50.0 µM), 90.7% (active); in experiment [4] (setting [7]), -2%; in experiment [4] (setting [8]), 42%; in experiment [4] (at 50.0 µM) it was 88.7% (active). Besides, the growth inhibition was 14% in experiment [5] (setting [7]); 66% in experiment [5] (setting [8]); 87.1% (active) in experiment [5] (at 50.0 µM); 7% in experiment [6] (setting [7]); 63% in experiment [6] (setting [8]); 95.5% (active) in experiment [6] (at 50.0 µM).
Take `CC(=O)/C(=C\c1ccc(N(C)C)cc1)C(C)=[N+](C)C(=O)c1c(/[N+](C)=C(C)\C(=C\c2ccc(N(C)C)cc2)C(C)=O)ncn1C`: the growth inhibition in experiment [1] (setting [7]) is 31%; in experiment [1] (setting [8]) it was 47%; in experiment [1] (at 50.0 µM), 87.7% (active); in experiment [2] (setting [7]), 14%; in experiment [2] (setting [8]) it was 70% (active); in experiment [2] (at 50.0 µM), 7.45%. Moreover, the growth inhibition is 47% in experiment [3] (setting [7]); 66% in experiment [3] (setting [8]); 77.3% (active) in experiment [3] (at 50.0 µM); -5% in experiment [4] (setting [7]); 43% in experiment [4] (setting [8]); 24.7% in experiment [4] (at 50.0 µM). For the same molecule, the growth inhibition is 10% in experiment [5] (setting [7]); 43% in experiment [5] (setting [8]); 43.4% in experiment [5] (at 50.0 µM); 49% in experiment [6] (setting [7]); 53% in experiment [6] (setting [8]); 85% (active) in experiment [6] (at 50.0 µM).
`CCC[CH2][Sn]([CH2]CCC)([O]C(=O)c1cc(OC)c(OC)c(OC)c1)[O]C(=O)c1cc(OC)c(OC)c(OC)c1`: the growth inhibition was 96% (active) in experiment [1] (setting [7]); 96% (active) in experiment [1] (setting [8]); 71.9% (active) in experiment [1] (at 50.0 µM); 96% (active) in experiment [2] (setting [7]); 96% (active) in experiment [2] (setting [8]); 84.7% (active) in experiment [2] (at 50.0 µM). Further, the growth inhibition in experiment [3] (setting [7]) was 94% (active); in experiment [3] (setting [8]), 94% (active); in experiment [3] (at 50.0 µM), 74.8% (active); in experiment [4] (setting [7]), 95% (active); in experiment [4] (setting [8]), 95% (active); in experiment [4] (at 50.0 µM), 80% (active). In addition, the growth inhibition in experiment [5] (setting [7]) was 97% (active); in experiment [5] (setting [8]) it was 97% (active); in experiment [5] (at 50.0 µM) it was 74.8% (active); in experiment [6] (setting [7]), 96% (active); in experiment [6] (setting [8]), 96% (active); in experiment [6] (at 50.0 µM), 78.5% (active).
Turning to `C/C(=N\NC(=S)N/N=C(\C)c1ccccn1)c1ccccn1`, the growth inhibition was 93% (active) in experiment [1] (setting [7]); 99% (active) in experiment [1] (setting [8]); 88.2% (active) in experiment [1] (at 50.0 µM); 90% (active) in experiment [2] (setting [7]); 99% (active) in experiment [2] (setting [8]); 91.5% (active) in experiment [2] (at 50.0 µM). The growth inhibition in experiment [3] (setting [7]) was 88% (active); in experiment [3] (setting [8]), 99% (active); in experiment [3] (at 50.0 µM) it was 84.7% (active); in experiment [4] (setting [7]), 93% (active); in experiment [4] (setting [8]), 98% (active); in experiment [4] (at 50.0 µM), 88.2% (active). The growth inhibition in experiment [5] (setting [7]) is 95% (active); in experiment [5] (setting [8]) it was 99% (active); in experiment [5] (at 50.0 µM), 87.9% (active); in experiment [6] (setting [7]), 93% (active); in experiment [6] (setting [8]), 99% (active); in experiment [6] (at 50.0 µM) it was 83% (active).
In the case of `COc1ccc(/C=C2\CN(C)C/C(=C\c3ccc(OC)cc3)C2=O)cc1`, the growth inhibition was 22% in experiment [1] (setting [7]); 75% (active) in experiment [1] (setting [8]); 14.2% in experiment [1] (at 50.0 µM); 18% in experiment [2] (setting [7]); 79% (active) in experiment [2] (setting [8]); 21.6% in experiment [2] (at 50.0 µM). Moreover, the growth inhibition in experiment [3] (setting [7]) was 3%; in experiment [3] (setting [8]), 87% (active); in experiment [3] (at 50.0 µM), 31.9%; in experiment [4] (setting [7]), 15%; in experiment [4] (setting [8]), 70% (active); in experiment [4] (at 50.0 µM) it was 38.8%. For the same molecule, the growth inhibition was 3% in experiment [5] (setting [7]); 85% (active) in experiment [5] (setting [8]); 30.8% in experiment [5] (at 50.0 µM); 25% in experiment [6] (setting [7]); 87% (active) in experiment [6] (setting [8]); 26.9% in experiment [6] (at 50.0 µM).
